Test results taken from PubChem BioAssay (NCATS).
Values joined by “and” are separate entries in the source; they are usually repeats but may differ in a detail not shown here. Identical values can stand only once. Records with an inconclusive call do not appear. Entries that show only a call come without a potency. Active and inactive are the calls of the source. The call rests on the fitted dose curve; in most records, active means well fitted curve in the direction sought with a large enough effect; inconclusive means small, poorly fitted or top-dose-only effect, or another doubt; inactive means no such curve, though single readings can be large; an effect the other way counts as inactive or inconclusive.

Assays:
[1] = qHTS of pediatric cancer cell lines to identify multiple opportunities for drug repurposing: Primary screen for A673 cells (AID 1347092); further: nearly all actives have a fitted effect of over 45% in size; further: potency means the concentration at half of the fitted maximal effect
Summary of the method: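 48 h compound exposure, A673, 500-1,000 cells/well, 37 degrees C/5% CO2. MIPE: 11-point, 0.78 nM-46 µM; NPC: 8-point, 0.59 nM-46 µM (final). Readout CellTiter-Glo luminescence after 15 min RT.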

[2] = qHTS of pediatric cancer cell lines to identify multiple opportunities for drug repurposing: Primary screen for SK-N-MC cells (AID 1347093); further: potency means the concentration at half of the fitted maximal effect
Summary of the method: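 Metabolically active cells were quantified by ATP-dependent luminescence (CellTiter-Glo, 15 min at room temperature) following 48 h treatment. Cells had been plated at 500-1,000 per well and settled for 5 h beforehand.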

[3] = qHTS of pediatric cancer cell lines to identify multiple opportunities for drug repurposing: Primary screen for BT-37 cells (AID 1347094); further: potency means the concentration at half of the fitted maximal effect
Summary of the method: (§1)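 Viability was measured as metabolically active cells after 48 hours of treatment, read by CellTiter-Glo luminescence. Compounds were tested at multiple final concentrations, giving concentration-response curves.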

[4] = qHTS of pediatric cancer cell lines to identify multiple opportunities for drug repurposing: Primary screen for NB-EBc1 cells (AID 1347095); further: potency means the concentration at half of the fitted maximal effect
Summary of the method: as §1

[5] = qHTS of pediatric cancer cell lines to identify multiple opportunities for drug repurposing: Primary screen for U-2 OS cells (AID 1347096); further: nearly all actives have a fitted effect of over 50% in size
Summary of the method: (§2)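 Cells (500-1,000/well) rested 5 h, then received compounds for 48 h; metabolically active cells were measured by CellTiter-Glo luminescence. Final concentrations spanned up to 46 µM (MIPE, 11-point) or 0.59 nM-46 µM (NPC, 8-point) in primary screens, 11-point in follow-ups.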

[6] = qHTS of pediatric cancer cell lines to identify multiple opportunities for drug repurposing: Primary screen for Saos-2 cells (AID 1347097); further: nearly all actives have a fitted effect of over 40% in size; further: potency means the concentration at half of the fitted maximal effect
Summary of the method: as §1

[7] = qHTS of pediatric cancer cell lines to identify multiple opportunities for drug repurposing: Primary screen for LAN-5 cells (AID 1347100); further: potency means the concentration at half of the fitted maximal effect
Summary of the method: as §2

[8] = qHTS of pediatric cancer cell lines to identify multiple opportunities for drug repurposing: Primary screen for Rh18 cells (AID 1347102); further: nearly all actives have a fitted effect of over 65% in size; further: potency means the concentration at half of the fitted maximal effect
Summary of the method: as §2

[9] = qHTS of pediatric cancer cell lines to identify multiple opportunities for drug repurposing: Primary screen for RD cells (AID 1347104); further: nearly all actives have a fitted effect of over 55% in size; further: potency means the concentration at half of the fitted maximal effect
Summary of the method: as §1

[10] = qHTS of pediatric cancer cell lines to identify multiple opportunities for drug repurposing: Primary screen for MG 63 (6-TG R) cells (AID 1347105); further: nearly all actives have a fitted effect of over 50% in size; further: potency means the concentration at half of the fitted maximal effect
Summary of the method: as §1

[11] = qHTS of pediatric cancer cell lines to identify multiple opportunities for drug repurposing: Primary screen for control Hh wild type fibroblast cells (AID 1347106);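 further: series mostly up to about 46 µM; a drop in luminescence marks cytotoxicity and a rise apparent proliferation; nearly all actives have a fitted effect of over 55% in size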
Summary of the method: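 Viability after 48 h compound treatment at 37C, 500-1,000 cells/well, read as ATP luminescence with CellTiter-Glo. Primary screens used 11-point (MIPE, 0.78 nM-46 µM) or 8-point (NPC, 0.59 nM-46 µM) final concentrations; follow-up screens used 11-point dilutions.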

[12] = qHTS of pediatric cancer cell lines to identify multiple opportunities for drug repurposing: Primary screen for Rh30 cells (AID 1347107); further: series mostly up to about 46 µM; nearly all actives have a fitted effect of over 75% in size
Summary of the method: as §2

[13] = qHTS of pediatric cancer cell lines to identify multiple opportunities for drug repurposing: Primary screen for SK-N-SH cells (AID 1347098); further: nearly all actives have a fitted effect of over 65% in size; further: potency means the concentration at half of the fitted maximal effect
Summary of the method: as §2

[14] = qHTS of pediatric cancer cell lines to identify multiple opportunities for drug repurposing: Primary screen for BT-12 cells (AID 1347101); further: nearly all actives have a fitted effect of over 25% in size; further: potency means the concentration at half of the fitted maximal effect
Summary of the method: as §2

[15] = qHTS of pediatric cancer cell lines to identify multiple opportunities for drug repurposing: Primary screen for NB1643 cells (AID 1347099); further: nearly all actives have a fitted effect of over 50% in size; further: potency means the concentration at half of the fitted maximal effect
Summary of the method: as §1

[16] = qHTS of pediatric cancer cell lines to identify multiple opportunities for drug repurposing: Primary screen for OHS-50 cells (AID 1347103); further: nearly all actives have a fitted effect of over 40% in size; further: potency means the concentration at half of the fitted maximal effect
Summary of the method: as §2

[17] = qHTS of pediatric cancer cell lines to identify multiple opportunities for drug repurposing: Primary screen for Rh41 cells (AID 1347108); further: nearly all actives have a fitted effect of over 70% in size; further: potency means the concentration at half of the fitted maximal effect
Summary of the method: as §1

[18] = qHTS of pediatric cancer cell lines to identify multiple opportunities for drug repurposing: Confirmatory screen for A673 cells (AID 1347110);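 further: cells exposed to compound for 48 h before the viability read; nearly all actives have a fitted effect of over 65% in size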; further: potency means the concentration at half of the fitted maximal effect
Summary of the method: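 Concentration-response curves came straight from titrations: 11 points (0.78 nM to 46 µM) for MIPE and several concentrations (0.59 nM to 46 µM) for NPC in primary, 11 points in follow-up. Readout: ATP luminescence at 48 h.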

[19] = qHTS of pediatric cancer cell lines to identify multiple opportunities for drug repurposing: Confirmatory screen for SK-N-MC cells (AID 1347111);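 further: cells exposed to compound for 48 h before the readout; nearly all actives have a fitted effect of over 70% in size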; further: potency means the concentration at half of the fitted maximal effect
Summary of the method: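 Seed 500-1,000 cells/well; rest 5 h at 37 degrees C. Pin-transfer compounds, 11-point titration. Incubate 48 h. Add CellTiter-Glo, 15 min RT, read luminescence.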

[20] = qHTS of pediatric cancer cell lines to identify multiple opportunities for drug repurposing: Confirmatory screen for NB1643 cells (AID 1347109); further: nearly all actives have a fitted effect of over 45% in size
Summary of the method: as §2

Row | SMILES | Potency [1] | Potency [2] | Potency [3] | Potency [4] | Potency [5] | Potency [6] | Potency [7] | Potency [8] | Potency [9] | Potency [10] | Potency [11] | Potency [12] | Potency [13] | Potency [14] | Potency [15] | Potency [16] | Potency [17] | Potency [18] | Potency [19] | Potency [20]
1 | Cc1cc(SCc2sc(-c3ccc(C(F)(F)F)cc3)nc2C)ccc1OCC(=O)O | inactive | 18.7 µM (active) | inactive | inactive | inactive | inactive | inactive | inactive | inactive | inactive | inactive | inactive |  |  |  |  |  |  |  | 
2 | CCCn1c(=O)c2[nH]c(C34CC5CC3C[C@@H](C5)C4)nc2n(CCC)c1=O | 18.7 µM (active) | 10.5 µM (active) | inactive |  | inactive |  |  |  |  |  | inactive |  | inactive | inactive |  |  |  |  |  | 
3 | O=C1[C@H](Cc2ccc(O)cc2)N2C(=O)CCN(C(=O)NCc3ccccc3)[C@H]2CN1Cc1cccc2ccccc12 | 11.8 µM (active) | 1.18 µM (active) | 4.85 µM (active) | 14.8 µM (active) | inactive |  | 10.5 µM (active) |  | 10.5 µM (active) | 3.72 µM (active) |  |  |  |  | 2.96 µM (active) | 4.85 µM (active) |  |  |  | 
4 | Cc1cccc(-c2[nH]c(C(C)(C)C)nc2-c2ccc3nccnc3c2)n1 | 14.8 µM (active) | 10.5 µM (active) | 19.3 µM (active) |  |  | 1.66 µM (active) |  |  |  | inactive | inactive | inactive |  | 24.3 µM (active) | 16.6 µM (active) | 6.11 µM (active) | 2.96 µM (active) |  |  | 
5 | Cc1c(CN2CCN(C(=O)C(C)C)CC2)sc2c(N3CCOCC3)nc(-c3cnc(N)nc3)nc12 | 0.469 µM (active) | 0.0235 µM (active) | 0.485 µM (active) | 0.118 µM (active) |  | 0.332 µM (active) |  | 0.264 µM (active) | 0.935 µM (active) | 0.118 µM (active) |  |  | 0.961 µM (active) | 0.685 µM (active) | 6.62 µM (active) | 0.0343 µM (active) | 0.235 µM (active) | 1.47 µM (active) | 0.465 µM (active) | 
6 | COc1cc2nccc(Oc3ccc(NC(=O)NC4CC4)c(Cl)c3)c2cc1C(N)=O | 0.469 µM (active) | 0.935 µM (active) | 1.37 µM (active) | 0.0935 µM (active) | inactive |  | 0.372 µM (active) | 5.26 µM (active) | 14.8 µM (active) |  |  | inactive | 1.52 µM (active) | 6.85 µM (active) | 2.96 µM (active) |  | 5.9 µM (active) |  | 26.1 µM (active) | 
7 | Nc1cccc(S(=O)(=O)N2CCCN(S(=O)(=O)c3ccc4c(c3)OCCO4)CC2)c1 | inactive | inactive | inactive | inactive | inactive |  | inactive | inactive | inactive | inactive | inactive |  |  |  |  |  |  |  |  | 
8 | CCC(C)N(C)C(=O)c1cc2ccccc2c(-c2ccccc2Cl)n1 (stereo unspecified) | inactive | inactive | inactive | inactive | inactive |  |  | inactive | inactive | inactive | inactive | inactive |  |  |  |  |  |  |  | 
9 | Cc1ccc(NC(=O)c2cccc(C(C)(C)C#N)c2)cc1Nc1ccc2ncn(C)c(=O)c2c1 | 14.8 µM (active) | 18.7 µM (active) |  | 5.26 µM (active) |  |  |  |  | 1.18 µM (active) | inactive | inactive |  | 24.1 µM (active) |  | 18.7 µM (active) |  |  |  |  | 
10 | COc1ccccc1-c1cccc(-c2c(O)c3cc(C#N)c(Cl)cc3[nH]c2=O)c1 | inactive | 34 µM (active) |  | 7.62 µM (active) | inactive |  | inactive | inactive | inactive | inactive | inactive | inactive | inactive |  | inactive | inactive | inactive |  |  | 
11 | O=C(NOC[C@H](O)CO)c1ccc(F)c(F)c1Nc1ccc(I)cc1F | 5.9 µM (active) | 0.0469 µM (active) |  |  |  | inactive |  | inactive | 0.0935 µM (active) |  |  |  | 0.341 µM (active) |  |  | inactive |  | inactive | inactive | inactive
12 | CCN(CC)CCCC(C)Nc1ccnc2cc(Cl)ccc12 (stereo unspecified) | 2.96 µM (active) | 0.0372 µM (active) |  | inactive | inactive |  |  | inactive | 13 µM (active) and 6.62 µM (active) | 11.8 µM (active) | inactive | inactive |  | 3.43 µM (active) | 1.48 µM (active) | 8.63 µM (active) | inactive | inactive |  | inactive
13 | Fc1ccc(Cl)cc1-c1nc(Nc2ccncc2)c2nccnc2n1 | inactive | inactive |  | inactive | inactive |  | inactive | inactive | inactive | inactive | inactive | inactive | inactive | inactive | inactive | inactive | inactive |  |  | 
14 | CC[C@@H](C)[C@H](NC(=O)[C@H](CC1CCCCC1)NC(=O)c1ccno1)C(=O)N1CCC2(CCc3ccccc32)CC1 | inactive | 8.33 µM (active) |  |  | inactive |  |  | inactive |  | inactive | inactive |  | inactive |  | 23.5 µM (active) | 17.2 µM (active) |  |  |  | 
15 | O=C(c1cc(Cc2n[nH]c(=O)c3ccccc23)ccc1F)N1CCN(C(=O)C2CC2)CC1 | 5.9 µM (active) | 7.43 µM (active) |  | 10.5 µM (active) | inactive |  | 14.8 µM (active) | inactive |  |  |  |  | 21.5 µM (active) |  | 14.8 µM (active) | 24.3 µM (active) |  | 0.104 µM (active) |  | inactive
